Screen size: about 310,000 compounds; about 14,000 (4.5%) showed an effect of 50% or more. Effects have a minus sign here. Only a selection was taken, and strong results are over-represented in it overall.
Molecular target: human ether-à-go-go-related gene (hERG) potassium channel (human, UniProt Q12809)
Assay: primary screen, population patch clamp on CHO cells stably expressing hERG; higher = less effect of the substance
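Also: peak tail current of the secondary pulse compared with the same well before compound.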

Sequence of human ether-à-go-go-related gene (hERG) potassium channel (Q12809 whole entry, looked up): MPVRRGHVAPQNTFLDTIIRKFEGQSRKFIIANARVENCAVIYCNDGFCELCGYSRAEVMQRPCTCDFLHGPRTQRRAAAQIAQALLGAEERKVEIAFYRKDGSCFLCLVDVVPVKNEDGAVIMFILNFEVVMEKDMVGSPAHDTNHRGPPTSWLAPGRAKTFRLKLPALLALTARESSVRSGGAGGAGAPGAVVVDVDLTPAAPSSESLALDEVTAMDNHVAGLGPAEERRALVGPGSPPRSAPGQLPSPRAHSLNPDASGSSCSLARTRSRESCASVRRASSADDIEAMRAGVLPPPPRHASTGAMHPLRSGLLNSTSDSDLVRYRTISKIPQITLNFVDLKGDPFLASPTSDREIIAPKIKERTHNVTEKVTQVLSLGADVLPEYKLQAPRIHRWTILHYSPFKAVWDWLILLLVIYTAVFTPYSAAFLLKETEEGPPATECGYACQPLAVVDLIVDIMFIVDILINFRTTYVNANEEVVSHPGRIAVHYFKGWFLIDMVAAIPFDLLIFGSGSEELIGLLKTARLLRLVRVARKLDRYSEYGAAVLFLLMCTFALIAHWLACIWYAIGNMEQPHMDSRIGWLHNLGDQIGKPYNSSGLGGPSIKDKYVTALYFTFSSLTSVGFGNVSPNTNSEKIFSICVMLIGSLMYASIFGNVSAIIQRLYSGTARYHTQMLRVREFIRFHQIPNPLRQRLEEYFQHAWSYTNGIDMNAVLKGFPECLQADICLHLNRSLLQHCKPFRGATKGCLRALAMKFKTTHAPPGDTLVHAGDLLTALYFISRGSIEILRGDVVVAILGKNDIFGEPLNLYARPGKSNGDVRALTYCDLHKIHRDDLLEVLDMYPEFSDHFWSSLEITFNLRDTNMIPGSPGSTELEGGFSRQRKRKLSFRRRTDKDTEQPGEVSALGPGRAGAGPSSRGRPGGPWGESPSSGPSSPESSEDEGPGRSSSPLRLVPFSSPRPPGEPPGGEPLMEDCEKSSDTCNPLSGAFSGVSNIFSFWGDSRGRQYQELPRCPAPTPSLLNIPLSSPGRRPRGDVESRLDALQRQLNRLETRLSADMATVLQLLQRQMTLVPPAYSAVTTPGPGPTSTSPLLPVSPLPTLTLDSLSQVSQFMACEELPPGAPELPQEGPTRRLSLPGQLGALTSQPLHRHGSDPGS

SMILES | hERG current change (%, negative = inhibition) at 10uM [%]
Cc1ccc(Cn2c(SCCN3CCCCC3)nc3c2c(=O)[nH]c(=O)n3C)cc1 | -74.1
O=C(Nc1cccc2ccccc12)NC1CCCCC1O (stereo not shown) | 0.227
Cc1ccc(Nc2nc(N)nc(CN3CCN(Cc4ccc5c(c4)OCO5)CC3)n2)cc1 | -73.3
O=C(CSc1nc2[nH]ncc2c(=O)[nH]1)Nc1cccc(Cl)c1 | 4.2
CN(C)C(=O)c1ccc2c3c(cccc13)CC2 | 24.6
CCOC(=O)CSc1nc2cc3c(cc2cc1C#N)OCCO3 | 19
COc1ccc(CN2C(=O)CN=C2Nc2cc(C)ccc2C)cc1.Cl | 1.79
Cc1ccc(Oc2nnc(-c3ccccc3)c3ccccc23)cc1 | -2.98
CCCC1(CCC)NC(=O)N(CC(=O)c2cc(C)n(-c3ccc4c(c3)OCO4)c2C)C1=O | 5.65
COc1ccc(Nc2nc(NCc3ccco3)nc(N/N=C/c3ccccc3F)n2)cc1 | -12.3
Cc1ccc(C)c(NC(=O)CN(C)C(=O)CN2C(=O)C3CCCCC3C2=O)c1 (stereo not shown) | 10
Cc1ccc(N2CCCn3c2cc(C)c(C#N)c3=O)cc1C | -21.4
COCCNC(=O)c1ccc(C)c(NC(=O)C2=C(C)OCCS2)c1 | 21.1
CCc1c(C)sc(NC(=O)Cc2ccccc2OC)c1C(=O)N1CCOCC1 | -16.4
CC(C)CN(C(=O)C1CC1)c1c(N)n(Cc2ccccc2)c(=O)[nH]c1=O | 21.2
Cc1cccc(OCC(O)Cn2c(=N)n(CCN3CCOCC3)c3ccccc32)c1.Cl (stereo not shown) | -57.9
CCOc1ccc(C(=O)N2CCN(c3cnn(-c4ccccc4)c(=O)c3Cl)CC2)cc1 | -77.8
Fc1ccc(-[n+]2nc(Nc3ccccc3)sc2-c2c(Cl)cccc2Cl)cc1.[Cl-] | -64
CN1/C(=C\C=O)C(C)(C)c2ccccc21 | 12.9
Cc1cc([N+](=O)[O-])nn1CC(=O)N1CCN(Cc2ccccc2)CC1 | -8.96
O=C(/C=C/c1ccccc1)N1CCN(c2ccccn2)CC1 | -42.8
O=C(OCc1ccc(F)cc1)c1cc(S(=O)(=O)N2CCCCC2)ccc1N1CCOCC1 | 2.16
COc1ccc(C(CNC(=O)c2cccc(S(=O)(=O)NCc3ccccc3)c2)N(C)C)cc1 (stereo not shown) | -24.3
N#Cc1ccccc1OCC(=O)OCCCOC(=O)COc1ccccc1C#N | 10.1
CCn1c(SCC(=O)Nc2nnc(C)s2)nnc1-c1ccco1 | -5.98
CC(CN1C(C)CCCC1C)OC(=O)c1ccc(Cl)cc1Cl (stereo not shown) | -51.7
COCc1c(C(=O)N2CCN(Cc3ccc4c(c3)OCO4)CC2)oc2ccccc12 | -40.8
CCNC(=O)COc1ccc(/C=C2\COc3ccccc3C2=O)cc1OC | -71.8
